Assay results: PubChem BioAssay AID2221 (Broad Institute, 2009)
“And” between values parts separate entries of the source, which are not always exact repeats. Identical values can stand only once. Hit rate of the full screen: of about 290,000 compounds, about 2,200 (0.76%) were called active. Only a selection was taken, and actives are over-represented in it overall. Values without a mark were called inactive. Rule as the data show it: active = inhibition above about 30%; inconclusive = no clear call, values can overlap the other calls; inactive = below that.

The compounds below were run against Protein RecA (Mycobacterium tuberculosis (strain ATCC 25618 / H37Rv)) (UniProt P9WHJ3) (assay: Mtb RecA intein splicing inhibitors, primary screen, biochemical, fluorescence, HTS (AID 2221;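 also: 0% = vehicle wells and 100% = reference inhibitor control wells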)). Conditions: cell-free RecA intein splicing, stronger effect = higher value, concentration not given here.
Chain of Protein RecA (Mycobacterium tuberculosis (strain ATCC 25618 / H37Rv)) (P9WHJ3 whole entry, looked up): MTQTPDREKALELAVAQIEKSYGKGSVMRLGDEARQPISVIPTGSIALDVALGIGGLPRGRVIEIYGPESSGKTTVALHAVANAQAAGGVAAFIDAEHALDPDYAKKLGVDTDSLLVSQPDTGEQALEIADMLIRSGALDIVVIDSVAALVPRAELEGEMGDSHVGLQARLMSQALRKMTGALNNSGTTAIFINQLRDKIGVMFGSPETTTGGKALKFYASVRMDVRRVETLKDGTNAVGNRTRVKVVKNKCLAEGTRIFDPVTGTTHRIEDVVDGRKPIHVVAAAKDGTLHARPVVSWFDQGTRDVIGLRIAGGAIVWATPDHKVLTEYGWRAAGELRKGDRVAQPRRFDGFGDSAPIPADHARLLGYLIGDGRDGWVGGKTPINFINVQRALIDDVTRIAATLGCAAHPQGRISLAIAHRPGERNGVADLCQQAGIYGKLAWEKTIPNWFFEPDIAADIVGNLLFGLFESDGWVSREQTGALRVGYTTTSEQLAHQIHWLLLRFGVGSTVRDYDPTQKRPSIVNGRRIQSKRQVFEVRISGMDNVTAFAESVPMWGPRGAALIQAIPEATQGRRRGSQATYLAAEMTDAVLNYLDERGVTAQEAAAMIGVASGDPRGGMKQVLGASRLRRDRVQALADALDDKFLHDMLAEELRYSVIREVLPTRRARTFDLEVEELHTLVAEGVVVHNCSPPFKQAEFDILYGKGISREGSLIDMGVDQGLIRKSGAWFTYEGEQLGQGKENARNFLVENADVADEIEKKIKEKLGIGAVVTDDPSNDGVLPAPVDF
CCOC(=O)c1c(S(=O)(=O)NCC(=O)Nc2ccc(C)cc2)c(C)n(C)c1C was tested, and the inhibition was -0.878%.
Cc1nn(-c2ccc([N+](=O)[O-])cc2)c(N)c1-c1ccccc1 gave an inhibition of 0.233%.
In the case of Cc1ccc(Cl)cc1NC(=O)C1CCN(S(C)(=O)=O)CC1, the inhibition is reported as 4.05%.
CCOCC(=O)NCc1ccc2c(c1)cc(C)n2C was tested, and the inhibition was 30.1% (active).
O=C(Oc1ccccc1C(=S)N1CCCCC1)c1cc([N+](=O)[O-])cc([N+](=O)[O-])c1 showed an inhibition of 28.1%.
In the case of Cc1ccc(SCc2cc(=O)[nH]c(N3CCCCC3)n2)cc1, the inhibition is reported as 1.86%.
With CCCCN1C(=O)/C(=C(/C#N)C(N)=O)c2ccccc21 the inhibition was 1.79%.
With O=C(CCN1C(=O)[C@@H]2Cc3ccccc3CN2C1=O)NCc1ccccc1 the inhibition was -0.00645%.
Cc1nn(C(C)(C)C)c(OC(=O)CC(C)C)c1S(=O)(=O)c1ccccc1 was tested, and the inhibition was 8.28%.
In the case of O=C1CC(c2ccccc2)=NN1c1ccc([N+](=O)[O-])cc1, the inhibition is reported as 54.9% (active).
For COc1ccccc1-n1nnnc1S(=O)(=O)Cc1ccc(Cl)cc1, the inhibition was 81.5% (active).
With O=C(CN1C(=O)C2C3C=CC(C3)C2C1=O)Nc1nc(-c2ccccn2)cs1 (configuration not stated) the inhibition was -1.82%.
Cc1cccc(OC(C)C(=O)N2CCc3ccccc3C2)c1 (configuration not stated) gave an inhibition of 0.662%.
COc1ccc(-c2nnc(SCC(=O)c3ccc4c(c3)OCCO4)o2)cc1 showed an inhibition of 0.107%.
Work on NC(=O)C[C@@H]1NC(=O)CNC(=O)c2cc([N+](=O)[O-])cc(I)c2NCCC(C(N)=O)NC1=O (some centres not stated) yielded an inhibition of 1.58%.
Cc1ccc(-n2c(=O)cc(N3CCN(Cc4ccccc4)CC3)[nH]c2=O)cc1 gave an inhibition of -1.51%.
For CCCOc1ccc(Cl)cc1Nc1nc(NCCO)nc(N2CCCC2)n1, the inhibition was -0.826%.
O=C(CN1CCN(S(=O)(=O)c2ccc(Br)cc2)CC1)Nc1ccccc1C(=O)c1ccccc1 gave an inhibition of -0.838%.
COc1ccc(-c2cc(C(=O)Nc3ccccc3O)c3ccccc3n2)cc1 showed an inhibition of -0.565%.
In the case of CCOC(=O)c1sc(NC(=O)CCN2CCOCC2)c(C(=O)OCC)c1C, the inhibition is reported as 2.17%.
With Cc1ccc(SC(CC(=O)c2ccc(C(C)(C)C)cc2)C(=O)O)cc1 (configuration not stated) the inhibition was 8.11%.
With Cc1cc(C)nc(SCc2nnc(SCC(=O)OC3CCCCC3)o2)n1 the inhibition was 0.246%.
CCCC(O)(CCC)C(=O)NN(C(=O)CCl)c1cccc(C)c1 showed an inhibition of 18.1%.
In the case of O=C(Cc1ccccc1)Nc1cccc(NC(=O)c2ccccc2)c1, the inhibition is reported as -3.56%.
For CCc1ccc2c(c1)cc(CN(C(=S)Nc1ccccc1Cl)C1CC1)c1nnnn12, the inhibition was -0.332%.
O=C(Cc1ccccc1)Nc1ccc(C(=O)Nc2ccccc2C(=O)O)cc1 gave an inhibition of 0.81%.
Compound Cn1c(=O)c2c(-c3cccc(Br)c3)c(C#N)c(N)nc2n(C)c1=O has an inhibition of -11.9%.
In the case of COc1ccc(-c2cc(C(=O)n3cnc4ccccc43)c3ccccc3n2)cc1, the inhibition is reported as 37.7% (active).
Compound Cc1ccc(Sc2cc(N3CCOCC3)nc(-c3ccccc3)n2)cc1 has an inhibition of -0.766%.
Compound COc1ccc(C(=O)NC2CC(C)(C)NC(C)(C)C2)cc1OC has an inhibition of 0.554%.
With COc1cc(C(F)(F)F)nc2c(Br)c(C(C)(C)C)nn12 the inhibition was 0.549%.
In the case of CC(=O)n1c(C=Nc2ccccc2)c(O)c2ccccc21, the inhibition is reported as -25.1%.
In the case of Cc1ccc(OCc2nc3ccccc3n2C)cc1, the inhibition is reported as 1.88%.
With CCN(CC)c1ccc2oc(=O)c(C)nc2c1 the inhibition was 30.2% (active).
COc1ccc(CNC(=O)CN(c2ccc(OC)c(Cl)c2)S(=O)(=O)c2ccc(C)cc2)cc1 showed an inhibition of -0.316%.
Compound CCOP(=O)(OCC)C(Nc1ccc([N+](=O)[O-])cc1)c1ccc(Cl)cc1 (configuration not stated) has an inhibition of 5.51%.
In the case of CN1CCc2nc(SC(C(=O)O)c3ccccc3)c(C#N)c(-c3cccs3)c2C1 (configuration not stated), the inhibition is reported as 34.8% (active).
With CC(C)c1ccc(N(C(=O)c2ccco2)C(C(=O)NC2CCCC2)c2cccnc2)cc1 (configuration not stated) the inhibition was 2.58%.
In the case of O=C(Nc1ccc(Cl)cc1)C1c2cccc[n+]2CC(=O)N1Cc1ccc2c(c1)OCO2 (configuration not stated), the inhibition is reported as 36.5% (active).
Cc1cc(=O)n2nc(N3CCC(C(=O)Nc4c(F)c(F)c(F)c(F)c4F)CC3)sc2n1 gave an inhibition of 0.056%.
CCc1cc(CNC(=O)CC2C(=O)NCCN2Cc2ccccc2C(F)(F)F)on1 (configuration not stated) gave an inhibition of -0.415%.
With Cc1cc(C)n2nc(CNS(=O)(=O)c3c(F)c(F)c(F)c(F)c3F)nc2n1 the inhibition was 33% (active).
For COc1ccc(C(=O)NCCSc2ccccc2C)cc1, the inhibition was 3.07%.
COc1ccc(C(=O)NNC(=S)NC(=O)c2ccccc2)cc1 showed an inhibition of 7.5%.
In the case of Cc1[nH][nH]c(=O)c1C(c1ccc(-c2ccc(Cl)cc2)o1)c1c(C)[nH][nH]c1=O, the inhibition is reported as -2.86%.
In the case of COc1ccc(C(=O)c2c(C)oc3cc([N+](=O)[O-])c(O)c([N+](=O)[O-])c23)cc1, the inhibition is reported as 8.62%.
In the case of CCN(C(=O)CSc1nnnn1-c1ccccc1OC)C1CCS(=O)(=O)C1 (configuration not stated), the inhibition is reported as -4.51%.
In the case of CCOc1ccc(-n2c(SCC(N)=O)nnc2-c2ccco2)cc1, the inhibition is reported as 1.21%.
O=C(O)/C=C/C(=O)Nc1ccc(F)cc1F showed an inhibition of 0.519%.
For C/C(N)=C(/C#N)C(=O)COC(=O)C1=NN(c2ccccc2)C(=O)CC1, the inhibition was -0.739%.
With CCN(CC)CC(=O)Nc1sc2c(c1C(=O)c1ccccc1C)CCC2 the inhibition was 11.9%.
In the case of Cc1cccc(CS(=O)(=O)c2ncc(Cl)c(C(=O)Nc3ccc(F)cc3)n2)c1, the inhibition is reported as 31.6% (active).
With COC(=O)[C@H]1[C@H]2C[C@H]3c4[nH]c5ccccc5c4CCN3C[C@@H]2CC[C@@H]1O the inhibition was 0.605% and -6.9%.
CC(C)(C)OC(=O)NC(Cc1ccccc1)C(=O)NC(CSC1CCCCO1)C(=O)NN (configuration not stated) was tested, and the inhibition was -1.13%.
NCCCC[C@@H]1NC(=O)[C@H](CCC(=O)O)NC(=O)c2cc([N+](=O)[O-])cc(I)c2NCC[C@@H](C(N)=O)NC1=O showed an inhibition of 0.579%.
With Cc1ccc(C(=O)N/N=C/c2cccc3ccccc23)cn1 the inhibition was 0.625%.
For Cc1cc2[nH]ncc2cc1NC(=S)NC(=O)c1ccccc1, the inhibition was 38.6% (active).
With CCCc1[nH]nc2c1C(c1ccc(Br)s1)C(C#N)=C(N)O2 (configuration not stated) the inhibition was 56% (active).
C#CCN1C(=O)C(O)(CC(=O)c2cc(OC)ccc2OC)c2ccccc21 (configuration not stated) showed an inhibition of 2.4%.
Work on O=C1/C(=C\c2ccc3c(c2)OCO3)N2CCC1CC2 yielded an inhibition of -0.267%.
COc1cc(C2C(C#N)=C(N)Oc3n[nH]c(-c4ccccn4)c32)cc(OC)c1OC (configuration not stated) gave an inhibition of 17.2%.
In the case of O=C1COc2ccc(S(=O)(=O)Nc3ccc(OC(F)(F)F)cc3)cc2N1, the inhibition is reported as -0.276%.
Cc1ccc(C(=O)COC(=O)CCN2C(=O)C3C4CC(C(Br)C4Br)C3C2=O)cc1 (configuration not stated) gave an inhibition of 1.16%.
C=CS(=O)c1sc(Cl)c(N2CCOCC2)c1[N+](=O)[O-] (configuration not stated) was tested, and the inhibition was 33.8% (active).
For O=C(COc1ccc(Cl)cc1Cl)NCCCNC(=O)c1cnccn1, the inhibition was 1.17%.
CC(C)(C)C1CCC(C(=O)NCC(c2cccs2)N2CCOCC2)CC1 (configuration not stated) showed an inhibition of 4.62%.
For Cn1c(=O)c2sccc2n(Cc2ccc(Br)cc2)c1=O, the inhibition was 1.32%.
Work on O=C(Nc1ccc(Cl)c(Cl)c1)c1ccccc1NC(=O)C1CC=CCC1C(=O)O (configuration not stated) yielded an inhibition of 0.473%.
Work on CSc1ccccc1NC(=O)C(C)N1C(=O)c2ccccc2S1(=O)=O (configuration not stated) yielded an inhibition of 1.38%.
COc1ccc(Nc2ncnc3ccc(Br)cc23)c(OC)c1 was tested, and the inhibition was -1.95%.
For O=C1/C(=C/c2ccc3c(c2)OCO3)CCC/C1=C\c1ccc2c(c1)OCO2, the inhibition was 30.4% (active).
With CC1=NN(Cc2ccccc2)C(=O)/C1=C/c1ccc(N(C)C)cc1 the inhibition was 42.9% (active).
Cc1cc(C)n2nc(C(=O)NC(C)(C)C)nc2n1 showed an inhibition of -3.67%.
C[C@H](NC(=O)C1CCN(S(=O)(=O)c2ccccc2)CC1)C(=O)NCc1ccccc1 showed an inhibition of 1.64%.
For CCOc1ccc(NC(=O)C2CCN(C(=O)N3CCOc4ccccc43)CC2)cc1, the inhibition was 2.39%.
Work on O=C(CCNS(=O)(=O)c1cccs1)N1CCN(c2ccc(F)cc2)CC1 yielded an inhibition of -0.494%.
With CC(=O)c1sc(NC(=O)C2=NN(c3ccccc3)C(=O)CC2)nc1C the inhibition was -1.59%.
With CCOC(=O)N1CCN(C(c2cccnc2)c2ccc3cccnc3c2O)CC1 (configuration not stated) the inhibition was 9.76%.
Compound CC(Oc1cccc(Cl)c1)C(=O)NC1CC(C)(C)NC(C)(C)C1 (configuration not stated) has an inhibition of 1.06%.
Cc1ccc(Nc2ccc(C(N)=O)cc2[N+](=O)[O-])cc1 showed an inhibition of 2.38%.
For COc1cccc(/C=N/Nc2ncc(C(F)(F)F)cc2Cl)c1O, the inhibition was -2.37%.
With O=C(CCS(=O)(=O)c1ccccc1Cl)Nc1ccc(S(=O)(=O)Nc2ncccn2)cc1 the inhibition was -0.502%.
For CCC(c1nnnn1Cc1ccco1)N(CCc1ccccc1)Cc1cc2ccc(OC)cc2[nH]c1=O (configuration not stated), the inhibition was 16.5%.
CC1=NN(c2ccccc2)C(=O)C1C(=O)c1ccc([N+](=O)[O-])cc1 (configuration not stated) gave an inhibition of 5.51%.
For Cc1ccc(CC2CC(=O)N(c3nc(C)cc(C)n3)C2=O)cc1 (configuration not stated), the inhibition was -1.07%.
Cc1ccc(C)c(NC(CC(=O)c2ccccc2)C(=O)OCC(=O)c2cccs2)c1 (configuration not stated) showed an inhibition of -3.12%.
With CCCCC(O)(CCCC)C(=O)NN(C(=O)CCl)c1ccccc1 the inhibition was 42.8% (active).
In the case of COc1ccc(-c2nnc(SC(=O)N3c4ccccc4Sc4ccccc43)o2)cc1, the inhibition is reported as 46.6% (active).
Compound Cc1cccc(OCc2ccc(C(=O)Nc3ccc(F)cc3)cc2)c1 has an inhibition of -2.68%.
O=C(NCCCn1ccnc1)c1cc2c(s1)CCCC2 gave an inhibition of 1.03%.
In the case of O=C(Nc1ccccc1Cl)/C(Cl)=C(\Cl)S(=O)c1ccccc1 (configuration not stated), the inhibition is reported as 97% (active).
CC12CCC(C(=O)N(c3cccc(Cl)c3)C1=O)C2(C)C (configuration not stated) showed an inhibition of 2.02%.
